Source: PubChem BioAssay AID1259420 (Broad Institute, 2018)
Values joined by “and” are separate entries in the source; they are usually repeats but may differ in a detail not shown here. Equal values may be shown once. Screen size: about 1,000 compounds; about 250 (25%) were called active. Not shown: some 31% with an inconclusive outcome. A selection follows. Results with a measured potency or affinity are listed apart. Unmarked numbers belong to inactive results. How the calls were made is not given here.

Experiment: T. gondii intracellular growth, IFN-gamma absent, dose response, cell-based (AID 1259420);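 further: host cells were HeLa; final incubation lasted 72 hours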
Conditions: Toxoplasma gondii growth in host cells, no IFN-gamma; at 19.5 µM unless noted

Question: With `COCC1CN(Cc2cc(C)on2)Cc2c1cnn2CC1CC1` (stereo not given) as the compound, how does the max activity read?
Answer: -5.27% [at 10 µM]

Question: With `COc1ccc(-n2c(C)c([N+](=O)[O-])c3ccc(O)cc32)cc1` as the compound, how does the max activity read?
Answer: 7.23% [at 1.2 µM]

Question: For `COc1ccc(S(=O)(=O)N2CCCCN3[C@H](C2)[C@@H](c2ccc(C#CCC(C)C)cc2)[C@@H]3CO)cc1`, which max activity is on record?
Answer: 29.4% [at 10 µM]

Question: Which max activity does the source give for `COCCC(=O)C1Cc2nc(-c3ccccc3)sc2N1CC1CC1` (stereo not given) here?
Answer: -9.12% [at 0.3 µM]

Question: Which max activity does the source give for `O=C(C1CCCCC1)N1C[C@@H]2N[C@H](C1)C2c1ccc(-c2ccccc2F)cc1` (stereo not given in full) here?
Answer: 13.7% [at 2.6 µM]

Question: For `C=CCN1C(=O)CC[C@H]2[C@@H]1CCN2S(=O)(=O)CC`, which max activity is on record?
Answer: -17.5% [at 10 µM]

Question: With `CCCNC(=O)N1C[C@@H]2N[C@H](C1)C2c1ccc(-c2ccc(OC)cc2)cc1` (stereo not given in full) as the compound, how does the max activity read?
Answer: 11.6% [at 21 µM]

Question: Which max activity does the source give for `Cc1ccc(CN2CC3CN(Cc4cccc(F)c4)CC3C2)s1` (stereo not given) here?
Answer: -13.6% [at 1.2 µM]

Question: Which max activity does the source give for `Cc1cnc(N2CCC3(CCN(CC4CC4)C3=O)CC2)nc1` here?
Answer: -10.4%

Question: Which max activity does the source give for `COCC#Cc1ccc([C@@H]2[C@@H](CO)N3C(=O)CN(C(=O)c4ccncc4)C[C@@H]23)cc1` here?
Answer: -8.48% [at 10 µM]

Question: For `CC(C)[C@H](CO)Nc1nc(Nc2ccc(C(=O)O)c(Cl)c2)c2ncn(C(C)C)c2n1`, which max activity is on record?
Answer: -10.3% [at 10 µM]

Question: With `O=C(NCc1ccccc1)C1CC2(CO1)CN(C(=O)c1ccc(F)cc1)c1ccccc12` (stereo not given) as the compound, how does the max activity read?
Answer: -16.3% [at 10 µM]

Question: With `O=C1N(CC2CC2)CCC12CCCN(Cc1cncc(Cl)c1)CC2` (stereo not given) as the compound, how does the max activity read?
Answer: -16.7% [at 10 µM]

Question: With `O=C(Nc1ccc(F)cc1)N1CC(=O)N2[C@@H](CO)[C@@H](c3ccc(C4=CCCC4)cc3)[C@@H]2C1` as the compound, how does the max activity read?
Answer: 14.9%

Question: For `N#C[C@@H]1N[C@H](CO)[C@H]1c1ccc(-c2cccc(F)c2)cc1`, which max activity is on record?
Answer: 13.1%

Question: Which max activity does the source give for `CS(=O)(=O)N1CCN(C2CCOCC2)CC(C(=O)O)C1` (stereo not given) here?
Answer: -14.9% [at 5 µM]

Question: With `CCOc1ccc(-c2nc(CN(c3ccc(OC)cc3)S(=O)(=O)c3cccs3)c(C)o2)cc1` as the compound, how does the max activity read?
Answer: 18.6% [at 10 µM]

Question: For `COc1ccc(-c2nc(CN(c3ccccc3OC)S(=O)(=O)c3ccccc3)c(C)o2)cc1`, which max activity is on record?
Answer: -9.94% [at 0.6 µM]

Question: Which max activity does the source give for `CC(C)Oc1ccc(NC(=O)c2nc3c(n2C(C)C)CCN(C(=O)c2ccccc2)C3)cc1` here?
Answer: 12.7% [at 0.08 µM]

Question: For `CCOC(=O)c1nn(Cc2ccccc2)c2c1CN(C(=O)CN1CC(c3ccccc3)CC1=O)CC2` (stereo not given), which max activity is on record?
Answer: -13.6%

Question: For `O=C(C1CCOCC1)N1CC(=O)N2[C@@H](CO)[C@@H](c3ccc(C#CC4CCCCC4)cc3)[C@@H]2C1`, which max activity is on record?
Answer: 14.6%

Question: Which max activity does the source give for `CC(C)C#Cc1ccc([C@H]2[C@@H](CO)N3C(=O)CN(C(=O)NC4CCCC4)C[C@H]23)cc1` here?
Answer: -5.62% [at 10 µM]

Question: With `Cc1nc2ccccc2n1CC(O)Cn1c2ccccc2c2ccccc21` (stereo not given) as the compound, how does the max activity read?
Answer: -12.4%

Question: With `O=C(Cc1cccnc1)N1CC(=O)N2[C@H](CO)[C@H](c3ccc(C#CC4CCCCC4)cc3)[C@H]2C1` as the compound, how does the max activity read?
Answer: -8.11% [at 0.3 µM]

Question: With `CN(C)C(=O)COCc1cncc2c1CCN(c1ccccn1)C2` as the compound, how does the max activity read?
Answer: -8.88% and 11.8%

Question: With `Cc1ccccc1S(=O)(=O)N1CCCCN2[C@H](C1)[C@H](c1ccc(C#CCN(C)C)cc1)[C@@H]2CO` as the compound, how does the max activity read?
Answer: 20.9% [at 10 µM]

Question: With `Clc1ccccc1CSc1nc(NC2CCCCC2)c2ccccc2n1` as the compound, how does the max activity read?
Answer: 12.5%

Question: With `CS(=O)(=O)N1CC(=O)N2[C@H](CO)[C@@H](c3ccc(Br)cc3)[C@H]2C1` as the compound, how does the max activity read?
Answer: 4.03%

Question: With `COc1cccc(-c2ccc(C3[C@H]4CNC[C@@H]3N4C(=O)NC3CCCCC3)cc2)c1` (stereo not given in full) as the compound, how does the max activity read?
Answer: 28.1%

Question: Which max activity does the source give for `COc1cccc(-c2ccc(C3[C@H]4CNC[C@@H]3N4CC3CCCCC3)cc2)c1` (stereo not given in full) here?
Answer: 15.2%
